Our source for the growth values is PubChem BioAssay (NCI).

About 83,000 compounds went through this panel and 20% of them were active in at least one assay; those are over-represented in the sample as a whole.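 Plates (96-well) were seeded with cells, treated with compound at one concentration, and incubated for 48 hours before percent growth was determined.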 A number with no mark means an inactive call. Calls of active or inactive are those of the source. How the source made its calls: active means growth percent below 10; inactive means the rest.

Among the test systems are SR leukemia; RPMI-8226 leukemia; OVCAR-8 ovarian; OVCAR-5 ovarian; OVCAR-4 ovarian; SK-OV-3 ovarian; IGROV1 ovarian; OVCAR-3 ovarian; HS 578T breast; NCI/ADR-RES ovarian; T-47D breast; BT-549 breast; MDA-MB-435 melanoma; SW-620 colon; MCF7 breast; HCT-116 colon; HCC-2998 colon; KM12 colon.
Holding throughout (assay): NCI-60 one-dose screen, 48 h (100 = growth as untreated, 0 = no growth, -100 = all killed)
Details in all cases: 10 µM unless noted

Regarding `CCn1cc(C(=O)N/N=C/c2ccccc2)c(=O)c2cc(F)c(N3CCNC(C)C3)c(F)c21` (centres undefined), the growth is -14.6% (active) in the assay on SR leukemia; -42.4% (active) in the assay with RPMI-8226 leukemia; 28.4% in the assay with OVCAR-8 ovarian; 67% in the assay with OVCAR-5 ovarian; 70.7% with OVCAR-4 ovarian; 104% with SK-OV-3 ovarian. The growth is 58% with IGROV1 ovarian; -75% (active) with OVCAR-3 ovarian; 69.7% with HS 578T breast; 56% in the assay with NCI/ADR-RES ovarian; 63.6% in the assay with T-47D breast; 77.8% in the assay with BT-549 breast. Also, the growth with MDA-MB-435 melanoma was -88.1% (active); in the assay with SW-620 colon, -81.1% (active); in the assay with MCF7 breast it was -84.4% (active); in the assay with HCT-116 colon, 57.6%; in the assay with HCC-2998 colon, -82.9% (active); with KM12 colon it was -89.4% (active).

Take `O=C(NCCNC(c1ccccc1)C(NCCNC(=O)c1ccccc1)c1ccccc1)c1ccccc1` (centres undefined): the growth in the assay on SR leukemia was 50.2%; in the assay on RPMI-8226 leukemia, 90.1%; in the assay on OVCAR-8 ovarian, 78.9%; with OVCAR-5 ovarian it was 83.8%; with OVCAR-4 ovarian, 91.3%; in the assay with SK-OV-3 ovarian, 99.9%. Also, the growth is 82.4% in the assay on IGROV1 ovarian; 116% in the assay on OVCAR-3 ovarian; 115% in the assay with HS 578T breast; 76.6% in the assay on NCI/ADR-RES ovarian; 97.8% in the assay on T-47D breast; 96.4% with BT-549 breast. Also, the growth with MDA-MB-435 melanoma was 114%; with SW-620 colon, 57.8%; with MCF7 breast, 70.7%; in the assay on HCT-116 colon it was 53.8%; in the assay on HCC-2998 colon it was 105%; with KM12 colon, 100%.

Take `COc1ccc(C(=O)Nc2ncc(Cc3ccc(Cl)cc3)s2)cc1`: the growth is 5.82% (active) with SR leukemia; 18.2% in the assay on RPMI-8226 leukemia; 25.7% in the assay on OVCAR-8 ovarian; 30.2% in the assay with OVCAR-5 ovarian; 49.1% in the assay on OVCAR-4 ovarian; 40% in the assay with SK-OV-3 ovarian. The growth in the assay with IGROV1 ovarian is 14.4%; in the assay on OVCAR-3 ovarian, -16.2% (active); with HS 578T breast, 18.2%; in the assay with NCI/ADR-RES ovarian, 9.45% (active); in the assay on T-47D breast, 25.9%; with BT-549 breast, 17.8%. Moreover, the growth in the assay on MDA-MB-435 melanoma was 2.35% (active); in the assay with SW-620 colon, 25.7%; in the assay with MCF7 breast, 8.72% (active); in the assay on HCT-116 colon, 3.61% (active); in the assay on HCC-2998 colon, 6.76% (active); in the assay with KM12 colon it was 5.8% (active).

For `CN(C)CCC(CCN(C)C)(C(=O)O)c1ccccc1`, the growth with SR leukemia was 110%; in the assay with RPMI-8226 leukemia, 99.8%; in the assay on OVCAR-8 ovarian, 102%; with OVCAR-5 ovarian it was 99.2%; in the assay with OVCAR-4 ovarian, 105%; with SK-OV-3 ovarian, 102%. In addition, the growth in the assay on IGROV1 ovarian was 93.7%; with OVCAR-3 ovarian it was 113%; with HS 578T breast, 111%; in the assay with NCI/ADR-RES ovarian, 112%; in the assay on T-47D breast it was 104%; in the assay with BT-549 breast, 96.5%. In addition, the growth in the assay with MDA-MB-435 melanoma is 106%; with SW-620 colon it was 110%; in the assay with MCF7 breast, 94.1%; in the assay with HCT-116 colon, 104%; in the assay on HCC-2998 colon, 101%; in the assay on KM12 colon, 102%.

`COc1ccc(C(O)c2cc3c(N)c(C(=O)Nc4cccc5ccccc45)sc3nc2C)cc1` (centres undefined): the growth was 12.7% with SR leukemia; 18.3% in the assay with RPMI-8226 leukemia; 10.9% in the assay with OVCAR-8 ovarian; 21.5% with OVCAR-5 ovarian; 34.5% in the assay on OVCAR-4 ovarian; 18.3% in the assay with SK-OV-3 ovarian. The growth in the assay with IGROV1 ovarian was 9.69% (active); with OVCAR-3 ovarian it was 0.772% (active); in the assay with HS 578T breast, -9.07% (active); in the assay with NCI/ADR-RES ovarian, 4.32% (active); in the assay with T-47D breast, 44.2%; in the assay with BT-549 breast it was 8.08% (active). Further, the growth with MDA-MB-435 melanoma is -17.1% (active); with SW-620 colon, 18.8%; in the assay on MCF7 breast it was 11.3%; in the assay on HCT-116 colon, 6.27% (active); in the assay with HCC-2998 colon it was -38.8% (active); with KM12 colon, -6.56% (active).

As to `O=C(/C=C/c1ccccc1Cl)c1cccc(OCCCCOc2cccc(C(=O)/C=C/c3ccccc3Cl)c2)c1`, the growth is 81% with SR leukemia; -6.16% (active) with RPMI-8226 leukemia; 99.9% in the assay on OVCAR-8 ovarian; 101% in the assay with OVCAR-5 ovarian; 106% in the assay with OVCAR-4 ovarian; 100% in the assay with SK-OV-3 ovarian. Further, the growth is 92.8% in the assay on IGROV1 ovarian; 112% with OVCAR-3 ovarian; 106% in the assay on HS 578T breast; 103% in the assay on NCI/ADR-RES ovarian; 91.2% in the assay with T-47D breast; 116% with BT-549 breast. Also, the growth with MDA-MB-435 melanoma was 106%; in the assay with SW-620 colon, 99%; in the assay on MCF7 breast, 51.7%; in the assay on HCT-116 colon it was 50.1%; in the assay on HCC-2998 colon, 104%; with KM12 colon, 101%.

In the case of `Nc1ncnc2c1N=C(c1ccc(F)cc1)CC(c1cccc(Nc3ccnc4cc(Cl)ccc34)c1)N2` (centres undefined), the growth was 0.875% (active) in the assay on SR leukemia; 25.9% in the assay with RPMI-8226 leukemia; 82.2% in the assay on OVCAR-8 ovarian; 107% with OVCAR-5 ovarian; 76.3% in the assay on OVCAR-4 ovarian; 98.9% in the assay on SK-OV-3 ovarian. Further, the growth in the assay on IGROV1 ovarian is 74.3%; with OVCAR-3 ovarian it was 88.9%; with HS 578T breast, 68.3%; in the assay on NCI/ADR-RES ovarian, 78.2%; in the assay with T-47D breast it was 93.2%; in the assay with BT-549 breast, 99.9%. For the same compound, the growth in the assay with MDA-MB-435 melanoma was 41.8%; with SW-620 colon, 82.8%; with MCF7 breast it was 51.2%; in the assay with HCT-116 colon, 49.7%; in the assay on HCC-2998 colon, 82.5%; in the assay with KM12 colon, 60.9%.

With `CSc1ccc2c3c(n(C[C@H](O)CO)c(=O)c2c1)-c1ccccc1C3=O`, the growth in the assay on SR leukemia is 1.4% (active); in the assay on RPMI-8226 leukemia it was -17.3% (active); in the assay on OVCAR-8 ovarian it was 33.3%; in the assay on OVCAR-5 ovarian it was 62.2%; with OVCAR-4 ovarian, 85%; in the assay with SK-OV-3 ovarian, 81.6%. Besides, the growth with IGROV1 ovarian was 52.5%; with OVCAR-3 ovarian it was 76.5%; in the assay with HS 578T breast, 83.3%; in the assay with NCI/ADR-RES ovarian, 56%; in the assay with T-47D breast, 27.3%; in the assay on BT-549 breast it was 46.9%. The growth is 72% with MDA-MB-435 melanoma; 27.6% with SW-620 colon; 11.5% in the assay with MCF7 breast; -20.6% (active) in the assay with HCT-116 colon; 88.8% in the assay on HCC-2998 colon; 25.3% in the assay with KM12 colon.
